According to PubChem BioAssay (NCI):
Several values for one entry are separate records, joined by “and”; a condition that tells them apart may be missing. Equal values may be shown once. Compounds without any hit were thinned out: in the full panel of roughly 83,000, 20% have a hit.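 Cell lines were cultured in 96-well plates, exposed to a single compound concentration, and assessed for percent growth 48 hours later.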 Activity calls are given as the source filed them.

system: SK-MEL-28 melanoma; assay: NCI-60 one-dose screen, 48 h (100 = growth as untreated, 0 = no growth, -100 = all killed); conditions: 10 µM unless noted
Procedure: Growth inhibition of the SK-MEL-28 human tumor cell line is measured as a screen for anti-cancer activity. Cells are grown in 96 well plates and exposed to the test compound for 48 hours. Compounds are tested at a single concentration, which is 10^-5 M for most compounds. The reported endpoint is percent growth (GI% or GIPRCNT), where numbers from 0 - 100% represent growth inhibition, and numbers from -100% - 0 represent cell death. For example, a value of 40 represents 60% growth inhibition. A value of 0 means no net growth occurred over the course of the experiment. A value of -40 indicates 40% of cells at the beginning of the experiment died by the end of the experiment. A value of -100 means all cells are dead at the end of the experiment.
NCI-60 Human Tumor Cell Lines Screen was performed using the standard one-dose NCI protocol, which is described in more detail at https://dtp.cancer.gov/discovery_development/nci-60/default.htm.
Compounds with GIPRCNT values below 10 were considered active. Activity score was based on GIPRCNT using the following formula: […]
Score is 0 for GIPRCNT values of 100 or above, 50 for GIPRCNT values of 0, and 100 for GIPRCNT values of -100.

| SMILES | growth |
| --- | --- |
| Cc1ccc(C(=O)Nc2cc(-c3ccncc3)cc(C(F)(F)F)c2)cc1C#Cc1cnc2cccnn12 | 16.2% (inactive) |
| COc1cc(C=O)ccc1OC(=O)c1cc(-c2ccc(C)cc2)n(-c2ccc(S(C)(=O)=O)cc2)n1 | 113% (inactive) |
| NC1(c2ccc(-c3ccc4ncnc(NCc5ccccc5)c4c3)cn2)COC1 | 104% (inactive) and 107% (inactive) |
| O=C(CSc1nc2c(c(=O)[nH]1)CCCC2)Nc1ccccc1C(=O)O | 112% (inactive) |
| O=C1/C(=C/c2cnc(-c3ccccc3)s2)SC(=S)N1Cc1ccc2c(c1)OCO2 | 103% (inactive) |
| CC1(C)CC(=O)C2=C(C1)OC(N)=C(c1nc3ccccc3[nH]1)C2c1ccc(Cl)cc1 (stereo not given) | 30.1% (inactive) and 109% (inactive) |
| COc1ccc(NC(=O)Cn2c(/C=C/c3cccc(OC)c3)nc3ccccc3c2=O)cc1 | 89.3% (inactive) |
| COc1c(B(O)O)cc(F)cc1-c1nc2c(F)cc3[nH]ncc3c2c2c1CCCC2 | 25.7% (inactive) |
| Cc1nc(N)ncc1-c1ccc2ncnc(N3CCc4cc(F)c(Cl)cc43)c2c1 | 107% (inactive) |
| COc1ccccc1NC(=O)N/N=C/c1c[nH]c2ccccc12 | 44.2% (inactive) |
| Cc1ccc(-c2cc(C(=O)N=Nc3c(O)[nH]c4ccc(F)cc34)c3ccccc3n2)cc1 | 14.5% (inactive) |
| COc1cc(/C=C/C(=O)c2cnn(-c3cc(=O)[nH]c4ccc(C)cc34)c2C)cc(OC)c1OC | -77.2% (active) |
| O=C(CSc1nnc(-c2ccc(-c3nc4ccccc4[nH]3)cc2)o1)Nc1ccc(Br)cc1 | -63.6% (active) |
| COc1ccc2[nH]cc(-c3cc4nc(-c5cn(C)c6ncccc56)cc(N)n4n3)c2c1 | 82.6% (inactive) |
| COc1cncc(-c2ccc3ncnc(N4CCc5ccc(Cl)cc54)c3c2)c1 | 48.6% (inactive) |
| O=C(CSc1nc2ccccc2c(=O)[nH]1)NNC(=O)c1ccccc1Cl | 148% (inactive) |
| N/C(=N\c1nc2ccccc2s1)NC(=O)Nc1ccccc1F | 57.3% (inactive) |
| CN1CCN(C(=O)Oc2cc3c(c4ccccc24)[C@H](CCl)CN3C(=O)c2cc3cc(OCCCN4CCC4)ccc3[nH]2)[C@@H]2CSSC[C@H]21 | -39.5% (active) |
| Cc1ccc(S(=O)(=O)Nc2ccc(-c3ccc4c(c3)NC(=O)/C4=C\c3ccc[nH]3)cc2)cc1 | 95.9% (inactive) |
| COC(=O)c1cc(C(=O)CBr)n2c1ccc1c3ccccc3ccc12 | 92.3% (inactive) |

| SMILES | growth |
| --- | --- |
| COc1cc(NC(=O)CSc2nnc(-c3ccc(-c4nc5ccc(Cl)cc5[nH]4)cc3)o2)cc(OC)c1OC | 49.1% (inactive) |
| N#Cc1cc(-c2ccc3ncnc(N4CCc5cc(F)c(Cl)cc54)c3c2)cnc1N | 61.2% (inactive) |
| Cc1[nH]nc2ccc3nc(-c4cn[nH]c4C(F)(F)F)c4c(c3c12)CCCC4 | -20.1% (active) |
| COc1cc(C=O)ccc1Oc1nc(Nc2ccc(F)cc2)nc(N(C)C)n1 | 99.9% (inactive) and 84.4% (inactive) |
| COc1ccc(-c2cc(C(=O)N=Nc3c(O)[nH]c4ccc(Cl)cc34)c3ccccc3n2)cc1 | -6.34% (active) |
| N#CC1=C(c2cccs2)Nc2c(c(-c3ccccc3)nn2-c2ccccc2)C12C(=O)Nc1ccc(Cl)cc12 (stereo not given) | 41.8% (inactive) |
| COc1ccc(NC(=O)Nc2nc3ccc([N+](=O)[O-])cc3s2)cc1 | 47.7% (inactive) |
| O=C1CCC(N2C(=O)c3cccc(NCCOCCOCCOCCC(=O)NCCCC(=O)NC(c4ccc5c(c4)OCO5)c4cc(Cl)c5cccnc5c4O)c3C2=O)C(=O)C1 (stereo not given) | 20.4% (inactive) |
| O=C(Cc1c(-c2ccccc2[N+](=O)[O-])n(-c2ncnc3c2c(-c2ccccc2)c(-c2ccccc2)n3Cc2ccccc2)[nH]c1=O)c1ccc(Cl)c(Cl)c1 | 27.8% (inactive) |
| CCCn1c(NC(=O)c2cccc(C(N)=O)c2)nc2ccc(CN3CCCCC3)cc21 | 106% (inactive) |
| FC(F)(F)CN1CCN(CCn2c(C(F)(F)F)cc3c(Cl)ncnc32)CC1 | 31.3% (inactive) |
| C=CCSc1nnc(-c2c(C)nc3sccn23)o1 | 96.7% (inactive) |
| COC(=O)c1c(C(=O)OC)c2ccc3c4ccccc4ccc3n2c1C(=O)C(C)Br (stereo not given) | 65.4% (inactive) |
| COc1ccccc1Nc1nnc(-c2c[nH]c3ccccc23)o1 | 49.2% (inactive) |
| Cn1cc(-c2cc(N)n3nc(-c4c[nH]c5ccccc45)cc3n2)c2cc(F)ccc21 | 77.5% (inactive) |
| CN1C(=O)C2(C(C#N)=C(c3ccc(Cl)cc3)Nc3c2c(-c2ccccc2)nn3-c2ccccc2)c2ccccc21 (stereo not given) | 94.2% (inactive) |
| N#CC1=C(c2ccco2)Nc2c(c(-c3ccccc3)nn2-c2ccccc2)C12C(=O)Nc1ccc(Cl)cc12 (stereo not given) | 45.6% (inactive) |
| O=C(Nc1ccc(Br)cc1)Nc1ccc(-c2ccc3c(c2)NC(=O)/C3=C\c2ccc[nH]2)cc1 | 57.5% (inactive) |
| Clc1ccccc1Nc1nnc(-c2c[nH]c3ccccc23)o1 | 59.4% (inactive) |
| COc1nc(N)ncc1-c1ccc2ncnc(N3CCc4cc(F)c(Cl)cc43)c2c1 | 31.3% (inactive) |
